Source: PubChem BioAssay (The Scripps Research Institute Molecular Screening Center)
proKLK7 act: activators of human kallikrein-7 zymogen; purified proKLK7, EDANS-DABCYL substrate fluorescence; 100% is mature enzyme control, 0% vehicle; 0.9% of 370,000 active; activation, % at 7 µM;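 active means activation above the mean of all tested compounds plus 3 SD, computed per campaign excluding outliers beyond control limits, cut at about 13% in these data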
ADAM10 inh: ADAM10 inhibition, QFRET primary screen | O14672 | recombinant ADAM10, EDANS/DABCYL FRET peptide cleavage, 3 h | inhibition, % at 7 µM | 0.62% of 370,000 active | AID 720582;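 active means inhibition above a per-campaign cutoff equal to the mean of compounds falling between control-based bounds plus 3 SD, cut at about 20% in these data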;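 further: 0% = DMSO wells while the 100% control is not disclosed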
PLCg1 inh: PLC-gamma1 (human) inhibition, primary screen; purified PLC-gamma1, fluorogenic substrate, fluorescence; P19174; 0.84% of 370,000 active; AID 720700; inhibition, % at 12.2 µM; in the data active means inhibition above about 9.5%
PLC-beta3 inh: PLC-beta3 (human) inhibition, primary screen. inhibition, % at 12.2 µM. Purified PLC-beta3, fluorogenic substrate, fluorescence. Q01970. 0.18% of 370,000 active; in the data active means inhibition above about 11%;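 further: 0% = median of compound wells on plate and 100% = full blocker control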
ADAM17 inh: inhibitors of human ADAM17; 0.83% of 370,000 active; recombinant ADAM17, EDANS/DABCYL FRET peptide cleavage; AID 720648; P78536; inhibition, % at 6.95 µM;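 active means inhibition above the mean of compounds lying between control limits plus 3 SD, set per campaign, cut at about 8.5% in these data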;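 further: 0% = DMSO-only wells as the low control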
proKLK7 act conf: proKLK7 activation, confirmation; shares compounds with proKLK7 act; purified proKLK7, EDANS-DABCYL substrate fluorescence; scaled: vehicle 0, mature enzyme 100; activation, % at 7 µM; 68% of 3,200 active;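 active means activation, as change over the incubation, above the mean of all tested compounds plus 3 SD, cut at about 13% in these data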
EDANS interfere: optically interferes with EDANS-DABCYL signal, flagging KLK7 hits | shares compounds with proKLK7 act | EDANS-DABCYL substrate fluorescence interference, no enzyme, 4 h; solvent 0%, active enzyme control 100% | activation, % at 7 µM | 80% of 3,200 active | AID 686952;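 active means activation above the all-compound mean plus 3 SD, ignoring values outside control-based bounds, cut at about 4.8% in these data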;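 further: value is the 4 h activation minus the activation read at time zero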
K7 EDANS ctr: optically interferes with EDANS-DABCYL fluorescence, kallikrein-7 activator counter-screen; EDANS-DABCYL peptide fluorescence interference, no enzyme; EC50, µM; shares compounds with proKLK7 act; 20% of 250 active;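 active means compounds that raise the fluorescence signal in this interference counterscreen, with EC50 at or below 10 µM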;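 further: intact quenched peptide substrate alone read at 355 nm excitation and 520 nm emission; signal is fluorescence gain from T0 to T4 after four hours at room temperature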
An asterisk follows results filed as active; i = inactive; nt = no result shown. Rows were chosen to be rich in hits. Some 2.9% of all compounds tested hit in one or more screens of this group.

SMILES	proKLK7 act	ADAM10 inh	PLCg1 inh	PLC-beta3 inh	ADAM17 inh	proKLK7 act conf	EDANS interfere	others
C#CCNC(=O)C[C@@H]1C[C@@](CCC(=O)OCC)(C(=O)OCC)C2=CCCCN2C1=O	-0.3	-5.0	-0.7	0.9	-3.6	nt	nt
COc1ccccc1N(C)S(=O)(=O)c1ccc(C(=O)Nc2ccc(C(N)=O)cc2)cc1	24.4*	-2.0	-2.4	-1.5	-0.8	22.4*	2.5	K7 EDANS ctr=i
CC(O)[C@H]1CN=C(N)N1CCc1cc(C(F)(F)F)cc(C(F)(F)F)c1 (stereo partly drawn)	-0.5	-6.2	-2.9	4.0	-7.6	nt	nt
COC(=O)c1ccc(-c2nc3ccccc3[nH]2)cc1	42.7*	i	i	i	i	78.6*	72.8*
O=C(CCN1C(=O)/C(=C/c2ccco2)SC1=S)Nc1ccc(O)cc1C(=O)O	-0.5	-14.3	7.2	-49.2	-15.4	nt	nt
Cc1ccc(C)c(-n2c3nc(=O)n(C)c(=O)c-3cc3ccccc32)c1	27.6*	i	-313.3	-448.4	-337.5	14.5*	22.6*
CN(CCOC(=O)c1occ2ccccc12)C1CN(Cc2cn(Cc3ccccc3Cl)nn2)S(=O)(=O)C1 (stereo not drawn)	0.5	-8.0	-0.9	2.3	-6.1	nt	nt
COc1ccc(CCN2CC(C(=O)NCCc3ccccc3)CC2=O)cc1OC (stereo not drawn)	1.1	-2.5	-1.1	-3.7	-2.7	nt	nt
Cc1cccnc1NC(=O)c1ccc([N+](=O)[O-])o1	17.4*	-269.8	-28.1	-28.6	-84.6	19.1*	20.8*
CC(CC(=O)Nc1ccc2c(c1)c(=O)n(C)n2Cc1ccc(F)cc1)C(F)(F)F (stereo not drawn)	15.5*	i	-272.8	-353.4	i	-7.7	-10.8
CCOC(=O)c1c(CN2CCNCC2)nc2ccc(Cl)cc2c1-c1ccccc1	-0.7	-4.8	1.5	0.5	0.4	nt	nt
CCOC(=O)N1CCN(C(=O)COc2ccc3c(c2)C(=O)CC(C)(C)O3)CC1	31.1*	i	i	i	i	26.4*	10.5*	K7 EDANS ctr=>69.5
COc1ccc([C@H]2C[C@@H](O)[C@H](n3cc(COC(=O)c4ccccc4)nn3)CN2Cc2cccs2)cc1	-0.6	-4.6	-0.5	1.7	-0.7	nt	nt
CCCCn1c(=O)nc2n(-c3ccccc3)c3ccccc3cc-2c1=O	14.8*	i	-195.6	-263.5	-149.9	15.8*	24.0*
CN(C)c1ccc(-c2cccc3nccn23)cc1	40.0*	i	i	i	i	70.1*	59.9*	K7 EDANS ctr=>69.5
C=CCN(C)CC#Cc1ccccc1C	-0.1	-8.1	-2.5	-1.6	-2.2	nt	nt
N=c1c(C(=O)NCc2ccccc2)cc2c(=O)n3ccccc3nc2n1CCCN1CCOCC1	13.4*	i	-282.4	-324.7	-349.7	2.1	3.3
N#CCC[C@H]1CC[C@]2(CCCN(C(=O)C3CCCCC3)C2)O1	-0.3	1.9	1.9	1.3	2.9	nt	nt
O=Cc1c(Cl)nc2ccccn2c1=O	41.9*	-43.5	-16.8	-25.8	-17.3	22.3*	20.4*
COc1ccc(Cn2cc(CN3[C@@H](CC(C)C)COc4ccc(Cl)cc4S3(=O)=O)nn2)cc1	-0.4	4.5	1.7	2.3	0.5	nt	nt
CCOc1ccc(-c2noc([C@@H]3O[C@H](CO)[C@@H](O)[C@H]3O)n2)cc1	0.2	-2.9	2.4	2.1	-4.1	nt	nt
COc1cccc(-c2cnc(C(O)c3ccc(SC)cc3)[nH]2)c1 (stereo not drawn)	-0.8	10.2	0.7	0.9	0.9	nt	nt
CN(C)CCCn1c(N)c(S(=O)(=O)c2ccccc2)c2nc3ccccc3nc21	68.6*	i	-372.4	-364.7	i	-35.0	-48.2
